# Results filed as inconclusive are left out. Activity calls are given as the source filed them. Calls follow the shape of the dose curve; as a rule, active = well fitted curve in the direction sought with a large enough effect; inconclusive = small, poorly fitted or top-dose-only effect, or another doubt; inactive = no such curve, though single readings can be large; an effect the other way counts as inactive or inconclusive.
# How the values were obtained:
# [1] = Quantitative High-Throughput drug screen in 47 multiple myeloma cell lines against the NCATS MIPE library collection: INA6_PLB cell viability assay (AID 1918965; also: nearly all actives have a fitted effect of over 55% in size)
# Procedure, shortened: (§1)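 Viability readout: CellTiter-Glo luminescence following 5 min room-temperature incubation with reagent. Prior exposure: 48 h, 37C, humidified 5% CO2, 500 cells per well.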
# [2] = Quantitative High-Throughput drug screen in 47 multiple myeloma cell lines against the NCATS MIPE library collection: H1112_PLB cell viability assay (AID 1918967; also: nearly all actives have a fitted effect of over 30% in size)
# Procedure, shortened: as §1
# [3] = Quantitative High-Throughput drug screen in 47 multiple myeloma cell lines against the NCATS MIPE library collection: Karpas25_ECACC cell viability assay (AID 1918968; also: nearly all actives have a fitted effect of over 35% in size)
# Procedure, shortened: as §1
# [4] = Quantitative High-Throughput drug screen in 47 multiple myeloma cell lines against the NCATS MIPE library collection: KMS27_JCRB cell viability assay (AID 1918970); conditions: KMS27 myeloma cells, CellTiter-Glo ATP viability, 48 h; viability (% of DMSO): at 45.8 µM (top of the series); also: nearly all actives have a fitted effect of over 30% in size
# Procedure, shortened: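 Luminescent ATP read-out (CellTiter-Glo, 5 min at room temperature) after 48 h compound exposure of 500 KMS27_JCRB cells per well; DMSO wells define full viability and media-only wells zero.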
# [5] = Quantitative High-Throughput drug screen in 47 multiple myeloma cell lines against the NCATS MIPE library collection: JIM1_ECACC cell viability assay (AID 1918964)
# Procedure, shortened: as §1
# [6] = Quantitative High-Throughput drug screen in 47 multiple myeloma cell lines against the NCATS MIPE library collection: JJN3_DSMZ cell viability assay (AID 1918966; also: nearly all actives have a fitted effect of over 50% in size)
# Procedure, shortened: as §1
# [7] = Quantitative High-Throughput drug screen in 47 multiple myeloma cell lines against the NCATS MIPE library collection: JIM3_ECACC cell viability assay (AID 1918963; also: nearly all actives have a fitted effect of over 35% in size)
# Procedure, shortened: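 We plated 500 myeloma cells per well, pinned in MIPE 4.0 compounds, and incubated for 48 hours at 37C. ATP was then quantified with CellTiter-Glo, with DMSO and media-only wells defining 100% and 0%.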
# Potency is read from the fitted curve at half-maximal effect.
compound,measurement,setting,value
O=[N+]([O-])c1ccc(Nc2ccccc2-c2ccccc2)c2nonc12,Potency,[1],26.4 µM (active)
same,Potency,[2],18.7 µM (active)
same,Potency,[3],18.7 µM (active)
same,Potency,[4],20.9 µM (active)
Cc1ccccc1C(=O)c1ccc(Nc2ccc(Br)cc2N)cc1Cl,Potency,[1],18.7 µM (active)
same,Potency,[3],18.7 µM (active)
same,Potency,[4],6.62 µM (active)
O=C(Nc1cccc2c(=O)cc(-c3nn[nH]n3)oc12)c1ccc(OCCCCc2ccccc2)cc1,Potency,[1],18.7 µM (active)
same,Potency,[3],18.7 µM (active)
CN1CCN(c2ncc(-c3cc(Cl)cc(Cl)c3Cl)c(N)n2)CC1,Potency,[5],23.5 µM (active)
same,Potency,[1],13.2 µM (active)
CN(C)c1ccccc1CN1CCCN(Cc2ccccc2N(C)C)C1c1ccncc1,Potency,[1],23.5 µM (active)
same,Potency,[3],16.6 µM (active)
CCCCN(CCCC)CC(O)c1cc(Cl)cc2c1-c1ccc(Cl)cc1C2=Cc1ccc(Cl)cc1 (stereo unspecified),Potency,[1],18.7 µM (active)
same,Potency,[6],18.7 µM (active)
same,Potency,[2],26.4 µM (active)
same,Potency,[3],23.5 µM (active)
Cn1cc(-c2ccc3nnc(Sc4ccc5ncccc5c4)n3n2)cn1,Potency,[2],inactive
same,Potency,[4],inactive
Cn1cnc(-c2cc3nccc(Oc4ccc(NC(=S)NC(=O)Cc5ccccc5)cc4F)c3s2)c1,Potency,[1],6.62 µM (active)
same,Potency,[6],16.6 µM (active)
same,Potency,[4],23.5 µM (active)
CC(=O)N1CCN(c2ccc(OCc3nn(C)c(C)c3-c3cccc4c(CCCOc5cc(C)c(Cl)c(C)c5)c(C(=O)O)n(Cc5cccnc5)c34)cc2)CC1,Potency,[1],1.66 µM (active)
same,Potency,[2],7.43 µM (active)
same,Potency,[3],3.32 µM (active)
same,Potency,[4],8.33 µM (active)
CCCCC(C)(C)[C@H](O)C=C[C@H]1[C@H](O)CC(=O)[C@H]1CC=CCCCC(=O)O,Potency,[5],inactive
same,Potency,[1],23.5 µM (active)
same,Potency,[3],18.7 µM (active)
same,Potency,[4],inactive
COc1c(C)c2c(c(O)c1CC=C(C)CCC(=O)OCCN1CCOCC1)C(=O)OC2,Potency,[1],1.87 µM (active)
same,Potency,[2],3.32 µM (active)
same,Potency,[3],4.18 µM (active)
same,Potency,[4],2.09 µM (active)
COc1ccc(Cn2ccc3ccc(C(=O)NO)cc32)cc1,Potency,[5],inactive
same,Potency,[1],13.2 µM (active)
same,Potency,[6],11.8 µM (active)
same,Potency,[2],inactive
same,Potency,[3],16.6 µM (active)
COc1ccc(-c2ccc3ncc4c(c3c2)n(-c2ccc(N3CCNCC3)c(C(F)(F)F)c2)c(=O)n4C)cn1,Potency,[6],0.0066 µM (active)
same,Potency,[2],0.0935 µM (active)
CC(C)(F)C[C@H](N[C@@H](c1ccc(-c2ccc(S(C)(=O)=O)cc2)cc1)C(F)(F)F)C(=O)NC1(C#N)CC1,Potency,[7],0.0833 µM (active)
same,Potency,[2],inactive
same,Potency,[3],inactive
same,Potency,[4],inactive
O=C1C(CCC(O)c2ccc(F)cc2)C(c2ccc(O)cc2)N1c1ccc(F)cc1 (stereo unspecified),Potency,[5],inactive
same,Potency,[1],inactive
same,Potency,[2],inactive
same,Potency,[3],inactive
N=C1SC(=Cc2ccc(-c3ccc4c(c3)C(=O)NC4=O)o2)C(=O)N1c1ccc(Br)cc1,Potency,[5],inactive
same,Potency,[6],2.96 µM (active)
same,Potency,[2],inactive
same,Potency,[4],inactive
CO[C@H]1/C=C\O[C@@]2(C)Oc3c(C)c(O)c4c(O)c(c(C=NN5CCN(C6CCCC6)CC5)c(O)c4c3C2=O)NC(=O)C(C)=CC=C[C@H](C)[C@H](O)[C@@H](C)[C@@H](O)[C@@H](C)[C@H](OC(C)=O)[C@H]1C,Potency,[6],6.62 µM (active)
same,Potency,[2],1.18 µM (active)
same,Potency,[3],0.0235 µM (active)
